We go through 8 compounds from the supplement of paper PMC9794691.

This experiment relates to PC9. Nature of the experiment: area under confluence curve of osimertinib + compound combination regimen (DTP regrowth); compare to osimertinib-only DTP control AUC of the same experiment (AUC (confluence x time, arbitrary)). On the procedure: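 compare to osimertinib-only DTP control AUC of the same experiment; Long-term drug-tolerant persister (DTP) screen in EGFR-mutant NSCLC cell lines in 48-well plates. The test compound was given at one fixed dose with osimertinib, either upfront (from day 0 to the DTP stage at 10-21 days, then drug-free medium) or sequentially (osimertinib alone to the DTP stage, then the test compound). IncuCyte confluence was tracked until osimertinib-only controls regrew, and AUC was computed in Prism. AUC scale depends on experiment duration, so each row carries the same-experiment osimertinib-only DTP and DMSO control AUCs; combination activity = control minus combo AUC. Osimertinib dose not stated.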

Setting [1] is: test compound dose 1000 nM, dosing schedule: sequential, osimertinib-only DTP control AUC in same experiment: 12535, DMSO control AUC in same experiment: 43316.
The mark [2] stands for this setting: test compound dose 1000 nM, dosing schedule: sequential, osimertinib-only DTP control AUC in same experiment: 15163, DMSO control AUC in same experiment: 28684.
Where [3] appears, read: test compound dose 1000 nM, dosing schedule: upfront, osimertinib-only DTP control AUC in same experiment: 15354, DMSO control AUC in same experiment: 43316.
Setting [4] is: test compound dose 1000 nM, dosing schedule: upfront, osimertinib-only DTP control AUC in same experiment: 21337, DMSO control AUC in same experiment: 28684.

± gives the standard deviation of the averaged measurements.

Turning to `Cn1cc(CNCC2CCN(c3ncc(C(=O)NO)cn3)CC2)c2ccccc21` [Quisinostat] + C=CC(=O)Nc1cc(Nc2nccc(-c3cn(C)c4ccccc34)n2)c(OC)cc1N(C)CCN(C)C [osimertinib], the “area under confluence curve” value runs as follows: (test compound dose 10 nM, dosing schedule: sequential, osimertinib-only DTP control AUC in same experiment: 10175, DMSO control AUC in same experiment: 27958) 2060; (test compound dose 10 nM, dosing schedule: sequential, osimertinib-only DTP control AUC in same experiment: 13992, DMSO control AUC in same experiment: 30002) 4770; (test compound dose 10 nM, dosing schedule: sequential, osimertinib-only DTP control AUC in same experiment: 14708, DMSO control AUC in same experiment: 21341) 2700; (test compound dose 10 nM, dosing schedule: upfront, osimertinib-only DTP control AUC in same experiment: 16134, DMSO control AUC in same experiment: 27958) 1380; (test compound dose 10 nM, dosing schedule: upfront, osimertinib-only DTP control AUC in same experiment: 21313, DMSO control AUC in same experiment: 21341) 6010; (test compound dose 10 nM, dosing schedule: upfront, osimertinib-only DTP control AUC in same experiment: 22377, DMSO control AUC in same experiment: 30002) 4720.

Consider `COC(=O)c1ccc([C@H]2c3[nH]c4ccccc4c3C[C@H](C(=O)OC)N2C(=O)CCl)cc1` + C=CC(=O)Nc1cc(Nc2nccc(-c3cn(C)c4ccccc34)n2)c(OC)cc1N(C)CCN(C)C [osimertinib], for which the “area under confluence curve” value runs as follows: (test compound dose 100 nM, dosing schedule: sequential, osimertinib-only DTP control AUC in same experiment: 8716, DMSO control AUC in same experiment: 45737) 655; (test compound dose 100 nM, dosing schedule: sequential, osimertinib-only DTP control AUC in same experiment: 10175, DMSO control AUC in same experiment: 27958) 1250; (test compound dose 100 nM, dosing schedule: sequential, osimertinib-only DTP control AUC in same experiment: 14030, DMSO control AUC in same experiment: 30326) 1840; (test compound dose 100 nM, dosing schedule: upfront, osimertinib-only DTP control AUC in same experiment: 11096, DMSO control AUC in same experiment: 45737) 12700; (test compound dose 100 nM, dosing schedule: upfront, osimertinib-only DTP control AUC in same experiment: 16134, DMSO control AUC in same experiment: 27958) 13900; (test compound dose 100 nM, dosing schedule: upfront, osimertinib-only DTP control AUC in same experiment: 20885, DMSO control AUC in same experiment: 30326) 13600.

Regarding `NC1(C(=O)N[C@@H](CCO)c2ccc(Cl)cc2)CCN(c2nc[nH]c3nccc2-3)CC1` [Capivasertib] + C=CC(=O)Nc1cc(Nc2nccc(-c3cn(C)c4ccccc34)n2)c(OC)cc1N(C)CCN(C)C [osimertinib], the “area under confluence curve” value reads like this: (test compound dose 300 nM, dosing schedule: sequential, osimertinib-only DTP control AUC in same experiment: 3562, DMSO control AUC in same experiment: 31840) 1390; (test compound dose 300 nM, dosing schedule: sequential, osimertinib-only DTP control AUC in same experiment: 10725, DMSO control AUC in same experiment: 30578) 2030; (test compound dose 300 nM, dosing schedule: sequential, osimertinib-only DTP control AUC in same experiment: 12535, DMSO control AUC in same experiment: 43316) 2150; (test compound dose 300 nM, dosing schedule: upfront, osimertinib-only DTP control AUC in same experiment: 10245, DMSO control AUC in same experiment: 30578) 9240; (test compound dose 300 nM, dosing schedule: upfront, osimertinib-only DTP control AUC in same experiment: 15354, DMSO control AUC in same experiment: 43316) 14600; (test compound dose 300 nM, dosing schedule: upfront, osimertinib-only DTP control AUC in same experiment: 19015, DMSO control AUC in same experiment: 31840) 13200.

`C[C@@H](Nc1cc(F)cc(F)c1)c1cc(C(=O)N(C)C)cc2c(=O)cc(N3CCOCC3)oc12` + C=CC(=O)Nc1cc(Nc2nccc(-c3cn(C)c4ccccc34)n2)c(OC)cc1N(C)CCN(C)C [osimertinib]: the “area under confluence curve” value is, setting by setting: (test compound dose 1000 nM, dosing schedule: sequential, osimertinib-only DTP control AUC in same experiment: 1963, DMSO control AUC in same experiment: 30580) 1970 ± 150; (test compound dose 1000 nM, dosing schedule: sequential, osimertinib-only DTP control AUC in same experiment: 10725, DMSO control AUC in same experiment: 30578) 4550; under setting [1], 4790; under setting [2], 5770; (test compound dose 1000 nM, dosing schedule: upfront, osimertinib-only DTP control AUC in same experiment: 8618, DMSO control AUC in same experiment: 30580) 4780 ± 250; (test compound dose 1000 nM, dosing schedule: upfront, osimertinib-only DTP control AUC in same experiment: 10245, DMSO control AUC in same experiment: 30578) 8450. For the same compound, the “area under confluence curve” value by setting is: under setting [3], 8140; under setting [4], 7910.

Regarding `COc1cc(CCc2cc(NC(=O)c3ccc(N4CC(C)NC(C)C4)cc3)n[nH]2)cc(OC)c1` (stereo not given) + C=CC(=O)Nc1cc(Nc2nccc(-c3cn(C)c4ccccc34)n2)c(OC)cc1N(C)CCN(C)C [osimertinib], the “area under confluence curve” value amounted to 4800 (test compound dose 1000 nM, dosing schedule: sequential, osimertinib-only DTP control AUC in same experiment: 9508, DMSO control AUC in same experiment: 26668); 7160 (test compound dose 1000 nM, dosing schedule: sequential, osimertinib-only DTP control AUC in same experiment: 10968, DMSO control AUC in same experiment: 21594); 2090 (test compound dose 1000 nM, dosing schedule: upfront, osimertinib-only DTP control AUC in same experiment: 11298, DMSO control AUC in same experiment: 26668); 6660 (test compound dose 1000 nM, dosing schedule: upfront, osimertinib-only DTP control AUC in same experiment: 17834, DMSO control AUC in same experiment: 21594).

Consider `CCn1nc(C2CCN(C(=O)CCO)CC2)nc1-c1cnc(N)c(-c2nnc(C(C)(C)C)o2)n1` + C=CC(=O)Nc1cc(Nc2nccc(-c3cn(C)c4ccccc34)n2)c(OC)cc1N(C)CCN(C)C [osimertinib], for which the “area under confluence curve” value under setting [1] stood at 3140, the “area under confluence curve” value under setting [2] was found to be 9440, the “area under confluence curve” value under setting [3] is 5490 and the “area under confluence curve” value under setting [4] was determined as 15400.

Regarding `C[C@@H](c1ccc2nccn2c1)n1nnc2ncc(-c3cnn(C)c3)nc21` [Savolitinib] + C=CC(=O)Nc1cc(Nc2nccc(-c3cn(C)c4ccccc34)n2)c(OC)cc1N(C)CCN(C)C [osimertinib], the “area under confluence curve” value is, setting by setting: under setting [1], 7800; under setting [3], 11900.

`Cc1cccc(-c2[nH]c(C(C)(C)C)nc2-c2ccc3nccnc3c2)n1` + C=CC(=O)Nc1cc(Nc2nccc(-c3cn(C)c4ccccc34)n2)c(OC)cc1N(C)CCN(C)C [osimertinib]: the “area under confluence curve” value (test compound dose 1000 nM, dosing schedule: sequential, osimertinib-only DTP control AUC in same experiment: 13130, DMSO control AUC in same experiment: 20567) was 13600; the “area under confluence curve” value (test compound dose 1000 nM, dosing schedule: sequential, osimertinib-only DTP control AUC in same experiment: 15001, DMSO control AUC in same experiment: 22064) is 14500; the “area under confluence curve” value (test compound dose 1000 nM, dosing schedule: upfront, osimertinib-only DTP control AUC in same experiment: 18577, DMSO control AUC in same experiment: 20567) came out at 20300; the “area under confluence curve” value (test compound dose 1000 nM, dosing schedule: upfront, osimertinib-only DTP control AUC in same experiment: 24924, DMSO control AUC in same experiment: 22064) was 25300.
